# A selection: hits, their analogues and other compounds. The true share with any hit is near 27%.
# CYP2C9 inhib: blocks human cytochrome P450 2C9. CYP2C9 Supersomes, luciferin-H conversion, luminescence. AID 777. P11712. hit rate 20% among 96,000. inhibition, % at 5 µM;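 active = blocking of liver enzyme CYP2C9 beyond about 50% at 5 µM, limit read from the data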
# CYP2C19 act: cytochrome P450 2C19 (human) activation | activation factor at 5 µM | recombinant CYP2C19, luciferin-H EGE luminescence; stronger effect = higher value; 0 = fully inhibited enzyme, 1 = untreated enzyme | P33261 | 96,000 tested, under 10 active;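 active = activation factor of at least 2 at 5 µM in the primary screen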;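 note: 0 = wells with 2.5 mM tranylcypromine and 1 = vehicle-only wells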
# Pyk2 oligo antag: antagonists of human Pyk2 oligomerization | Q14289 | Q293 cells, Pyk2 FERM NanoBiT luminescence; stronger effect = lower value | z-score (the deposit names both 25 µM and 10 µM) | hit rate 0.83% among 99,000;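 active = Z-score of -3 or lower, scaled per plate to the spread of control and sample wells; inactive = z-score above -3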;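 note: negative z-score means lost luminescence so less FERM oligomerization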
# CYP2C19 inh: inhibitors of human CYP2C19; P33261; CYP2C19 Supersomes, luciferin-H EGE luminescence, 30 min; inhibition, % at 5 µM; hit rate 21% among 96,000; AID 778;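 active = CYP2C19 inhibition above a set limit at 5 µM in the primary screen, cut at about 50% in these data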;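 note: plate controls were negative control wells for no effect and 2.5 mM tranylcypromine positive control for full effect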
# Cav3 T inh: inhibitors of human Cav3.2 T-type calcium channel | B-score at 10 µM | Cav3.2-expressing cells, Fluo-4 calcium fluorescence FDSS; stronger effect = lower value | AID 449739 | O95180 | hit rate 4% among 100,000;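 active = single-dose well whose peak fluorescence ratio is a statistical outlier from its plate by either plate-standardised score or position-corrected B-score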
# CYP2C9 act: activators of human CYP2C9. activation factor at 5 µM. AID 1024. recombinant CYP2C9, luciferin-H conversion, luminescence; stronger effect = higher value; factor 1 = untreated enzyme, 0 = blocked. P11712. hit rate 1.4% among 96,000;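 active = activation factor of 2 or more for CYP2C9 at a 5 µM dose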;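 note: 0 = sulfaphenazole-blocked wells and 1 = vehicle-only wells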
# * hit, by the source's call; · = no result shown.
SMILES,CYP2C9 inhib,CYP2C19 act,Pyk2 oligo antag,CYP2C19 inh,Cav3 T inh,CYP2C9 act
CN(C)c1nc(OCCNC(=O)Nc2ccccc2)nc(N(C)C)n1,47,0.3,-0.59,73*,-0.72,0.5
O=C(c1n[nH]c2ccccc12)N1CCN(S(=O)(=O)c2ccc3ccccc3c2)CC1,56*,0.8,-2.4,22,-0.54,0.4
CS(=O)(=O)c1nc2ccccc2n1Cc1ccccc1,11,0.6,1.2,45,-0.16,0.9
CCOC(=O)CCc1c(C)c2ccc(O)cc2oc1=O,-4,0.7,-0.49,26,0.16,1
CCOC(=O)c1c(C)[nH]c(C(=O)COC(=O)c2ccc(F)c(S(=O)(=O)N3CCOCC3)c2)c1C,20,1.1,3.6,-7,0.011,0.8
CCN(CCNC(=O)CC1Oc2ccccc2NC1=O)c1ccccc1 (stereo not drawn),-62,0.4,·,61*,-1.6,1.6
O=S(=O)(NCc1ccco1)N1CCOCC1,6,0.9,0.16,7,-0.49,0.9
COc1ccc(CN(Cc2ccccn2)S(=O)(=O)c2ccc(-n3cnnn3)c(OC)c2)cc1,92*,0.1,0.91,89*,-0.37,0.1
O=C(Nc1ccon1)c1cc2c(s1)CCCCCC2,69*,0.5,-1.3,55*,-1.2,0.3
CN(C(=O)c1cc2n(n1)C(C(F)(F)F)CC(c1ccco1)N2)c1ccccc1 (stereo not drawn),14,0.7,-0.49,31,1.1,0.9
O=C(COc1ccc(Cl)cc1)NCCSCc1cccc(Cl)c1,28,0.6,1.9,45,-4.3*,0.7
CCN(CC)C(=O)CCc1nc2sc3c(c2c(=O)[nH]1)CCCC3,47,0.4,0.35,65*,0.58,0.5
C=CCSc1n[nH]c2nc3c(c(=O)n12)C1(CCCC1)Cc1ccccc1-3,22,1.1,-1.6,-12,·,0.8
CC(C)(C)NS(=O)(=O)c1ccc(CCC(=O)NCc2cccnc2)cc1,87*,0.6,-0.1,36,0.55,0.1
CCOC(=O)N1CCC(NC(=O)Cn2ncc3c4ccccc4n(C)c3c2=O)CC1,·,·,1.1,·,1.5,·
CCO[C@@H]1OC(C(=O)NCc2nc3ccccc3[nH]2)=C[C@H](C)[C@H]1CCCO,·,·,·,·,1.5,·
c1coc(-c2nnc3sc(Cc4cccs4)nn23)c1,55*,0.3,0.27,69*,0.087,0.5
CCn1cnc2sc(C(=O)N3CCN(Cc4ccc5c(c4)OCO5)CC3)c(C)c2c1=O,75*,0.1,·,85*,·,0.2
COCCn1c(SCC(=O)Nc2cc(C)on2)nnc1-c1c[nH]c2ccccc12,75*,0.5,·,55*,-0.21,0.3
Cc1noc(C)c1CSc1nc2ccccc2[nH]1,26,0.6,0.49,37,·,0.7
CCOC(=O)N1CCN(C(=O)/C(=C/c2ccc(OC)cc2)NC(=O)c2ccccc2)CC1,77*,0.3,0.53,72*,1,0.2
CCCCN(CCCC)c1nc2ccccc2nc1C(C#N)C(=O)NCCCOC (stereo not drawn),28,0.8,0.55,20,-8.1*,0.7
COc1ccccc1NC(=O)c1ccc(-c2ccc(Br)cc2)o1,-78,0.9,-1.2,6,0.038,1.8
CCOC(=O)CC1C(=O)NCCN1S(=O)(=O)c1ccc(Cl)cc1Cl (stereo not drawn),24,0.8,0.71,15,0.45,0.8
CC(=O)N(Cc1ccc(F)cc1)C1=C(NCc2ccccc2)C(=O)c2ccccc2C1=O,76*,0.3,-2.7,73*,-5.1*,0.2
SMILES,CYP2C9 inhib,CYP2C19 act,Pyk2 oligo antag,CYP2C19 inh,Cav3 T inh,CYP2C9 act
Cc1ccc(C)n1-c1ccc(-c2nnco2)cc1,10,0.6,-0.4,43,0.26,0.9
CCOC(=O)c1nn(-c2ccccc2)c(=O)c2c(N)scc12,5,0.9,1.6,7,0.048,1
COC(=O)c1cc2c(-c3ccccc3)c(C)c3ccccn3c-2c1C(=O)OC,88*,0.3,0.63,67*,-0.19,0.1
Nc1nnc(C(c2ccccc2)c2ccccc2)s1,33,0.6,0.35,37,0.27,0.7
CCOC(=O)c1cc2c(=O)n3cccc(C)c3nc2n(Cc2ccccc2Cl)c1=N,13,1,·,0,·,0.9
CCOC(=O)N1CCN(C(=O)C2CCN(S(=O)(=O)c3ccc(C)cc3)CC2)CC1,-35,0.9,2,10,0.34,1.4
COC(=O)c1ccccc1NC1c2ccccc2C(=O)N1c1cccnc1 (stereo not drawn),46,0.8,·,23,0.056,0.5

# Compound activity: PubChem, several laboratories
